Tau fluor cs = counter-screen for tau fibril formation inhibitors | tau K18 P301L Alexa594 fluorescence, heparin fibrillization | Potency, µM (highest dose often 57.7 µM) | 280,000 tested, 0.93% active | AID 1463; note: nearly all actives have a fitted effect of over 55% in size
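Human tau K18 P301L (15 uM unlabeled, 0.24 uM Alexa 594-labeled) in 100 mM sodium acetate pH 7 with 20 uM heparin, 6 hr at 37 C. ThT 30 uM added, 1 hr ambient; Alexa 594 FP and total fluorescence read at 555/632 nm.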
Tau FP inhib = tau fibrillization inhibition (FP); P10636; 280,000 tested, 0.39% active; Potency, µM (highest dose often 57.7 µM), actives largely listed as inhibitors; K18 P301L tau heparin fibrillization, Alexa594 FP, 6 h; AID 1468; note: nearly all actives have a fitted effect of over 55% in size
Target sequence (P10636 561-689 P618L limits assumed): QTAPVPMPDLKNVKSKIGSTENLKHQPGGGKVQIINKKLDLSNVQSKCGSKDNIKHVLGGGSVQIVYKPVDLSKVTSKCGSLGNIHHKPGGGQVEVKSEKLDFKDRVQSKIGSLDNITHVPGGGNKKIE
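Human tau K18 […] P301L fragment, 15 uM unlabeled plus 0.24 uM Alexa 594-labeled tau (final), with compound and 20 uM heparin in 100 mM sodium acetate pH 7; 6 hr at 37 C, then Alexa 594 FP read.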
Tau fibril ThT = tau fibrillization inhibition (ThT binding); P10636; recombinant tau K18 P301L, heparin-induced fibrillization, ThT fluorescence; 270,000 tested, 2.1% active; Potency, µM (top dose mostly 57.4 µM), hits mostly inhibitors; note: nearly all actives have a fitted effect of over 55% in size
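Fibril formation assay: tau K18 P301L at 15 uM with trace Alexa 594 label, heparin inducer 20 uM, pH 7 sodium acetate buffer, 37 C for 6 hr; endpoint ThT signal.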
Coupling enz = inhibits coupling enzyme system, counter-screen for aldolase hits. coupling enzyme system counterscreen, AmpLite Red fluorescence. activity change, negative = inhibition, % at 58.2 µM, hits read low. 290,000 tested, 0.67% active; in the data active = activity change below about -30%
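Compounds tested against the coupling enzymes alone at 57.5 uM final; readout was AmpLite Red fluorescence (525/598 nm) after 20 min at RT.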
USP1 inh = USP1/UAF1 (human) deubiquitinase inhibition; recombinant USP1/UAF1, Ub-Rhodamine cleavage fluorescence; O94782; 390,000 tested, 0.23% active; Potency, µM (series often up to 57.1 µM), actives largely listed as inhibitors; AID 743255; note: nearly all actives have a fitted effect of over 60% in size
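USP1/UAF1 complex (1 nM) preincubated 15 min at room temperature with compound, then Ub-Rho substrate (150 nM final) added. Kinetic fluorescence at 480/540 nm over 6 reads at 60 s intervals; 50 mM HEPES pH 7.8, 0.5 mM EDTA, 0.1 mg/ml BSA, 1 mM TCEP, 0.01% Tween-20.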
Numbers stand for hits; – = inactive; ? = inconclusive; · = no result shown; [ ] = remark or other dose. This is a sample that favours compounds with a hit; in the whole collection about 2.3% have one here. Unless noted, calls come from the whole dose curve; as a rule, active = well fitted curve in the direction sought with a large enough effect; inconclusive = small, poorly fitted or top-dose-only effect, or another doubt; inactive = no such curve, though single readings can be large; an effect the other way counts as inactive or inconclusive.

SMILES	Tau fluor cs	Tau FP inhib	Tau fibril ThT	Coupling enz	USP1 inh
CCOC(=O)/C=C(C)\C=C\c1c[nH]c2ccccc12	14.1µM[quencher]	–	?	–	–
N[C@](CC1c2ccccc2Oc2ccccc21)(C(=O)O)[C@H]1C[C@@H]1C(=O)O	–	–	–	·	·
COc1cc(/C=C(\C#N)c2nc3ccccc3s2)cc([N+](=O)[O-])c1O	16µM[quencher]	–	1.4µM	–	–
Cc1nc(NC(=O)c2ccccc2)sc1-c1csc(NCCc2ccccc2)n1	15.8µM[quencher]	?	15.8µM	–	?
N#C/C(=C\c1cc([N+](=O)[O-])c(N2CCOCC2)cc1N1CCOCC1)c1nc2ccccc2[nH]1	?	–	16µM	–	–
Nc1c(N=Nc2ccccc2F)c(=O)[nH]n1-c1ccccc1	?	–	?	–	–
Cc1nn(-c2nnc(NCc3ccccc3)nn2)c(C)c1Br	?	–	14µM	–	?
O=C(N/N=C/c1c(O)ccc2ccccc12)c1cccnc1	·	·	·	–	–
COC(=O)C1=C(C)N(Cc2ccccc2)C(=O)/C1=C\c1ccco1	?	–	15.8µM	–	–
O=C(O)CC/C(=C\c1ccc(Cl)c([N+](=O)[O-])c1)c1nc2ccccc2s1	–	–	–	–	–
COc1cccc(C(=O)Nc2c(C(=O)NC(C)(C)C)oc3ccccc23)c1	–	–	–	·	–
O=C(N/N=C/c1cc(Cl)cc([N+](=O)[O-])c1O)c1cc(-c2ccccn2)nc2ccccc12	?	–	8.91µM	–	?
CC1=NN(c2ccc([N+](=O)[O-])cc2)C(=O)/C1=C\N(C)C	–	–	13µM	–	–
Nc1ncnc(N)c1N=Nc1ccccc1	·	·	·	–	–
Cc1ccc(C(=O)CSc2nc(-c3ccccc3)ccc2C#N)cc1	?	–	?	–	–
CCOC(=O)[C@H]1[C@H]2COc3ccccc3[C@@H]2N2C(=O)c3ccc(C)cc3NC(=O)[C@@]12C	·	·	·	·	–
Cc1c(C=Nc2ccc(S(=O)(=O)CCO)cc2)c(O)[nH]c(=O)c1C#N	·	·	·	·	–
CCOC(=O)C1=C(C)N=c2s/c(=C3/C(=O)Nc4ccccc43)c(=O)n2C1c1ccc(C)cc1 (stereo not drawn)	–	–	–	–	–
c1cc2c(cc1-c1csc(NNC3=NCCCCC3)n1)OCCO2	?	28µM	25µM	–	–
O=C(NC1=C(Nc2ccc(Cl)cc2)C(=O)c2ccccc2C1=O)c1ccccc1	?	–	18µM	-30	?
O=C(O)c1[nH]c2ccccc2c1C(c1cc(Cl)cc([N+](=O)[O-])c1O)c1c(C(=O)O)[nH]c2ccccc12	·	·	·	–	32µM
Cn1cccc1/C=C1\SC(=S)N(Nc2ccccc2)C1=O	?	–	3.5µM	–	–
O=C(CNc1cccc2ccccc12)N/N=C/c1ccc(C(=O)O)cc1	–	–	?	–	–
O=C(NCc1cccc(Cl)c1)c1cnc(N2CCCCC2)c2ccccc12	–	–	–	·	–
S=c1[nH]c(-c2ccccc2)cn1/N=C/c1ccncc1	?	–	11.2µM	–	–
SMILES	Tau fluor cs	Tau FP inhib	Tau fibril ThT	Coupling enz	USP1 inh
COc1ccc(C(=O)NCC(c2ccc(N(C)C)cc2)N2CCc3ccccc32)cc1 (stereo not drawn)	?	?	16µM	·	–
CC(C)c1ccc(/C=C/C(=O)Nc2nc3ccc([N+](=O)[O-])cc3s2)cc1	–	–	?	–	–
O=c1c(C(c2ccc(Cl)cc2)c2c(O)nc3n(c2=O)CCCS3)c(O)nc2n1CCCS2	–	?	11µM	–	?
CCOc1ccccc1NC(=O)C(CC(C)C)NS(=O)(=O)c1ccc2c(c1)oc(=O)n2C (stereo not drawn)	–	–	–	·	–
Cc1cccc(NS(=O)(=O)c2ccc3c(c2)[C@H]2C=CC[C@H]2[C@@H](c2ccc(F)cc2)N3)c1	5.6µM[quencher]	–	?	·	–
COc1ccc2c(c1)OCc1c-2oc2cc(OC)ccc12	?	?	8.91µM	–	·
O=C1CC(=O)N(Cc2ccco2)C(=O)N1	–	?	?	–	–
CCOC(=O)/C=C/CCC/C=C/C(=O)c1ccccc1	–	–	?	–	·
NNC(=O)c1cc(-c2ccccc2)sc1N	?	–	7.94µM	–	–
CC(C)OCCCNC(=O)c1ccc(-n2c(-c3ccccc3)cc3c2CCCC3)cc1	?	14µM	–	·	–
C=CCN1C(=O)/C(=C/c2ccc(OCC(=O)O)cc2)S/C1=N/c1nccs1	–	–	?	–	–
CC(=O)Nc1ccc(C(=O)Nc2ccc3c(c2)N(C2CCCC2)C(=O)c2ccccc2S3)cc1	?	13µM	–	·	–
CC(C)C/C=C1\CCc2c([nH]c3ccccc23)C1=O	–	–	?	–	–
CC(C)=CCC/C(C)=C/CC/C(C)=C/CSCC(=O)O	–	–	?	–	·
Cc1cc2c(NC(=O)Nc3ccc(C(C)(C)C)cc3)cccc2nn1	16µM[quencher]	35µM	–	–	–
COc1ccccc1CNc1ccc(-c2nc(-c3ccco3)no2)cc1[N+](=O)[O-]	–	?	–	·	–
CSC1=NSC2=NC(=O)/C(=C\c3ccc(OC(=O)c4ccco4)cc3)C(=N)N12	·	·	·	–	–
CC(=O)NCCNc1ncnc2ccc(-c3ccoc3)cc12	·	·	·	–	·
COc1ccc(NC(=O)c2cc(S(=O)(=O)N3CCCCC3)c[nH]2)cc1	·	·	·	–	–
c1ccc(NC2=Nc3cccc4cccc2c34)cc1	?	–	?	–	–
O=C(c1ccccc1)N1CCN(c2ccc([N+](=O)[O-])c(NCc3cccnc3)c2)CC1	–	–	15.8µM	–	–
O=Cc1ccc(Sc2nnc(-c3ccccc3)o2)c([N+](=O)[O-])c1	16µM[quencher]	?	18µM	–	–
COc1ccc(Nc2nc(N)nc(CSc3nc4cc(OC)ccc4s3)n2)cc1	14µM[quencher]	–	?	·	–
Cc1ccccc1C(=O)Oc1ccc(Sc2ccc(O)cc2)cc1	7.08µM[quencher]	25.1µM	?	–	·
N#C/C(=C\c1ccc(N2CCCC2)c([N+](=O)[O-])c1)c1nc2ccccc2[nH]1	?	–	2µM	–	–
SMILES	Tau fluor cs	Tau FP inhib	Tau fibril ThT	Coupling enz	USP1 inh
CC(C)CCOc1ccc(N)cc1	·	·	·	–	·
COC(CNC(=O)c1ccc(N2CCc3ccccc32)c([N+](=O)[O-])c1)OC	?	–	?	–	–
Cc1cccc(C(=O)Nc2cccc(NC(=O)c3ccccc3)c2)c1	·	·	·	–	–
CN1CCc2c(n(CC(O)CN(CCO)CCO)c3ccccc23)C1=O (stereo not drawn)	–	–	–	-51	–
CC1CN(C(=O)CCC(=O)NCc2cccc(Cl)c2)c2ccccc2S1 (stereo not drawn)	?	–	–	·	–
CCOC(=O)c1cccc(NC(=O)Cn2c(=O)nc(-c3ccccc3)c3ccccc32)c1	–	–	–	·	–

Bioassay records as filed in PubChem BioAssay.
